The whole screen tested about 23,000 compounds, of which about 30 (0.1%) showed an effect of 50% or more. Only a selection was taken, and strong results are over-represented in it overall. Results with a measured potency or affinity are listed apart.
The molecules below were run on Pseudomonas aeruginosa. Conditions: Concentration 32 ug.mL-1; ASSAY_TEST Inhibition of Bacterial Growth; detection method Absorption (OD600); MEDIA CAMHB; plate type 384well; NBS; CORNING #3640; time 18 hr.

| SMILES | Inhibition |
| --- | --- |
| N=C(Nc1ccccc1Cl)c1cscn1 | 77.11% |
| CCc1ccc(Nc2nc(N)c(-c3nc4ccccc4c(=O)n3-c3ccccc3)s2)cc1 | 12.66% |
| N=C(Nc1ccccc1)c1cscn1 | 1.73% |

Reference: ChEMBL document CHEMBL4513154, “CO-ADD screening of Jain University (India) compounds”
